# Source: PubChem
# Shiga toxin inh: A qHTS for Small Molecule Inhibitors of Shiga Toxin; Vero cells, Shiga toxin protein synthesis inhibition reporter; inhibition, % at 38.7 µM; hit rate 9.2% among 290,000; in the data active means inhibition mostly above about 28%, no sharp cut-off; inactive means mostly below about 43%; further: 0% is about no effect
# Pf growth 96h: Primary qHTS for delayed death inhibitors of the malarial parasite plastid, 96 hour incubation; P. falciparum luciferase reporter growth, 96 h; Potency, µM (doses to about 28.7 µM), inactives show top-dose activity change, negative = inhibition, most hits filed as inhibitors; hit rate 6.9% among 320,000; further: potency means the concentration at half of the fitted maximal effect; on the % scale 0 is the no-effect control and ±100 the full control effect
#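 Luminescence readout: decreased luciferase signal marks inhibited growth of reporter-expressing P. falciparum in infected red cells (2% hematocrit, 0.05% parasitemia final), exposed to compound two generations (96 h, 37 C, 5% CO2).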
# NS1 function inh: qHTS Assay for Inhibitors of Influenza NS1 Protein Function; Potency, µM (top dose mostly 46.1 µM), for the others: at the top dose activity, positive = more growth; hit rate 0.4% among 270,000; AID 2326, 2010; calls by dose curve; further: potency means the concentration at half of the fitted maximal effect; actives are rising curves; nearly all actives have a fitted effect of over 50% in size
#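 A cell-based growth assay was used: compounds that relieve NS1-induced slow growth of budding yeast raise OD600. Assay medium was yeast nitrogen base with ammonium sulphate and -URA supplement, pH 6.0, with 2% galactose.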
# Sm TGR inh: qHTS Assay for the Inhibitors of Schistosoma Mansoni Peroxiredoxins; AID 485364, 2010; hit rate 3% among 360,000; Potency, µM (top dose mostly 114 µM), without a hit: top-dose activity change, negative = inhibition, hits mostly inhibitors; purified TGR, DTNB reduction, TNB absorbance 405 nm; further: potency means the concentration at half of the fitted maximal effect; on the % scale 0 is the no-effect control and ±100 the full control effect; nearly all actives have a fitted effect of over 60% in size
#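 First, TGR (20 nM dispensed) and NADPH were mixed with compound. Second, a 15 min room-temperature incubation followed. Third, further NADPH and then DTNB were added to start the reaction. Finally, TNB absorbance was monitored kinetically.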
# Pf growth 48h: Primary qHTS for delayed death inhibitors of the malarial parasite plastid, 48 hour incubation | hit rate 5.9% among 310,000 | AID 504832, 2011 | Potency, µM (titrated, usually from 28.7 µM), for the others: top-dose activity change, negative = inhibition, most hits filed as inhibitors | P. falciparum luciferase growth in erythrocytes, 48 h; further: potency means the concentration at half of the fitted maximal effect; on the % scale 0 is the no-effect control and ±100 the full control effect
#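 Growth was read as firefly luciferase luminescence after a 48 h, 37 C, 5% CO2 exposure of compounds to reporter-bearing P. falciparum cultures (0.1% parasitemia, 2% hematocrit final) in Albumax-supplemented RPMI 1640.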
# Cycloheximide cs: Cycloheximide Counterscreen for Small Molecule Inhibitors of Shiga Toxin | hit rate 12% among 300,000 | max response, % | cell reporter, cycloheximide protein synthesis inhibition counterscreen | AID 2314, 2010; in the data active means max response mostly above about 13%, no sharp cut-off; inactive means mostly below about 14%; further: read at 38.3 µM for the half of the compounds with a filed dose; 0% is about no effect
# * = called active by the depositor; u = inconclusive; x = not tested or not shown; [ ] = remark or other dose. This is a sample that favours compounds with a hit; in the whole collection about 21% have one here. Unless noted, the call rests on the fitted dose curve; in most records, active means well fitted curve in the direction sought with a large enough effect; inconclusive means small, poorly fitted or top-dose-only effect, or another doubt; inactive means no such curve, though single readings can be large; an effect the other way counts as inactive or inconclusive.
SMILES,Shiga toxin inh,Pf growth 96h,NS1 function inh,Sm TGR inh,Pf growth 48h,Cycloheximide cs
O=C(NC1=NCCS1)C1CCN(S(=O)(=O)c2ccc(Cl)cc2)CC1,x,u,x,50µM*,u,x
Cc1cccc(-c2nnc(SCC(=O)N3CCCCC3)o2)c1,x,x,x,-2%,x,x
O=C(CCl)c1cc2c3c(c1)CC(=O)N3CCC2,-8,u,5%,1.6µM*,u,-2
COc1cccc(CNc2ccc(S(N)(=O)=O)cc2)c1OC,-10,x,0%,u,u,-1
CCOC(=O)/C(=N\Nc1ccccc1Cl)N1CCN(c2ccccc2OC)CC1,-5,u,x,0%,u,4
CC1(C)CC(=O)C2=C(C1)N(c1ccc(F)cc1)C(=O)CC2c1ccsc1 (centres undefined),-13,3.3µM*,6%,4%,x,-7
O=C(Nc1ccc2c(c1)OCCO2)c1cccc(Cl)c1Cl,93*,142%,-26%,2%,103%,43*
Cc1nn(Cc2ccccc2)c(C)c1CCC(=O)O,34,x,6%,-2%,16%,11
CCOC(=O)c1c(C)n(-c2ccc(F)cc2)c2ccc(O)cc12,-13,6%,-1%,-6%,2.6µM*,-7
Cc1ccc(S(=O)(=O)n2nc(-c3ccccc3)nc2NCc2ccc(Cl)cc2)cc1,x,x,x,10%,x,x
CCN(CC)CCNC(=S)Nc1ccc2nc(N3CCN(CC)CC3)cc(C)c2c1,-4,-16%,-2%,-12%,12µM*,-1
COc1ccc(S(=O)(=O)N2CCOCC2)cc1NC(=O)CN1C(=O)NC(C)(C2CC2)C1=O (centres undefined),x,-13%,x,-1%,-18%,x
COc1ccc(C(=O)/C(C#N)=N/Nc2ccc([N+](=O)[O-])cc2)cc1,-3,u,-5%,x,13µM*,-1
O=C(N/N=C/c1c(O)ccc2ccccc12)c1ccc[n+](CCO)c1,-12,5.2µM*,-30%,1%,9.3µM*,-4
FC(F)Oc1ccc(-c2csc(=Nc3cccnc3)n2CC2CCCO2)cc1 (centres undefined),3,13µM*,11%,-23%,u,2
CNC(=O)c1cc2n(n1)CCCN(Cc1ccc(F)cc1)C2=O,x,x,x,5%,x,x
COc1ccccc1C(=O)NCCC(=O)Nc1cccc(S(=O)(=O)N2CCCC2)c1,x,u,x,-5%,3.3µM*,x
CCN(CC)CCC#CC(O)(c1ccccc1)c1ccccc1,-6,9.3µM*,6%,1%,-20%,-2
Cc1cc(C)nc(NS(=O)(=O)c2ccc(NC(=O)c3ccc(S(=O)(=O)N4CC(C)OC(C)C4)cc3)cc2)n1 (centres undefined),7,u,7%,-1%,u,5
CC1CN(S(=O)(=O)c2cccc(C(=O)OCc3cc(=O)oc4cc(O)ccc34)c2)CC(C)O1 (centres undefined),3,-17%,-16%,-10%,u,-1
C[C@@H](c1ncncc1F)[C@](O)(Cn1cncn1)c1ccc(F)cc1F,-8,x,x,0%,x,1
O=C(CCc1ccccc1)NCCC1=CCCCC1,99*,u,11%,1%,54%,40*
COc1ccc(N2C(=O)CCC2=O)cc1,-20,u,3%,0%,15%,1
CCOc1ccccc1NS(=O)(=O)c1ccc2c(c1)CC(C)N2C(=O)C1CCC1 (centres undefined),x,x,x,0%,x,x
Cc1c(C(=O)N(C)CCOc2ccccc2)oc2c(Cl)cccc12,x,-11%,x,-19%,u,x
SMILES,Shiga toxin inh,Pf growth 96h,NS1 function inh,Sm TGR inh,Pf growth 48h,Cycloheximide cs
NNC(=O)c1ccc(Cn2cc(Br)cn2)cc1,-17,u,u,-2%,-4%,-3
COc1ccc(NC(=O)c2oc3ccccc3c2NC(=O)c2cc(=O)c3c(C)cc(C)cc3o2)cc1,x,x,x,-4%,x,x
Cc1ccc(C(=O)Nc2cccc3cccnc23)cc1Cl,x,x,x,8%,x,x
OCCCn1c(-c2ccccc2)csc1=Nc1ccccc1,73*,u,x,4%,u,32
Cc1cc(C)n(C(=O)c2cc(F)c(F)cc2C)n1,70*,8%,3%,7%,11%,25*
CC(=O)Nc1ccc(CN2CCCCCCC2)cc1,23,u,u,8%,u,9
CCOC(=O)C1=C(C)N=c2s/c(=C\c3ccc(OCC(=O)O)cc3)c(=O)n2C1c1ccc(OC(C)C)cc1 (centres undefined),2,0.41µM*,u,1%,u,1
c1ccc(CCc2nc(-c3cccnc3)no2)cc1,53*,u,-21%,5%,42%,22*
CCOP(=O)(OCC)/C(C#N)=C/c1ccc([N+](=O)[O-])cc1,-10,42%,-5%,-34%,-2%,-1
COC(=O)C1=C(C)N(Cc2ccccc2)C(=NCc2cc(OC)c(OC)c(OC)c2)N[C@H]1c1ccccc1,-3,u,0%,0%,u,-3
Cn1c(NC(=O)C[n+]2cc(-c3ccc(F)cc3)n3c2CCC3)cc(=O)n(C)c1=O,19,0.59µM*,-8%,-1%,3.7µM*,-3
CNC(=O)c1c(NC(=O)c2cc(=O)c3ccccc3o2)sc2c1CCC2,x,x,x,-1%,x,x
CCCCCC/C=C/c1ccc(OC)c([C@H]2[C@H]3C=CC[C@@H](C)[C@@H]3C(=O)N2Cc2ccccc2)c1,-10,-11%,-1%,u,-17%,-3
O=C(CSc1ncccc1C(=O)O)Nc1ccc2c(c1)OCCO2,82*,55%,11%,1%,34%,100*
Cc1ccc(NC(=O)c2cc(-c3ccccc3O)n[nH]2)cc1Cl,18,u,2%,10%,u,7
O=C(COc1ccc(Cl)cc1Cl)Nc1ccc2nc3n(c(=O)c2c1)CCCC3,-6,u,-32%,9%,-23%,6
O=C(Nc1ccc(C2=NCCN2)cc1)c1ccc(C(=O)Nc2ccc(C3=NCCN3)cc2)c([N+](=O)[O-])c1,9,0.15µM*,-42%,3%,0.37µM*,-2
Cc1cccn2c(=O)c(/C=C(\C#N)C(=O)NC3CCS(=O)(=O)C3)c(Oc3ccccc3Cl)nc12 (centres undefined),-4,u,-20%,-26%,4.7µM*,-6
CC(C(=O)Nc1ccccn1)N1C(=O)c2ccccc2S1(=O)=O (centres undefined),x,17%,x,-1%,18%,x
